97 molecules from PubChem BioAssay AID463195 (Sanford-Burnham Center for Chemical Genomics, 2010) can be followed below.

About 4,600 (1.4%) of roughly 330,000 compounds were called active.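 Rule for the calls: active = inhibition of 40% or more at the single tested concentration; inactive = the rest.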 Only a selection was taken, and actives are over-represented in it overall.

The nature of this assay: wild-type TIM10 yeast growth inhibition – luminescence, uHTS, counter-screen for tim10-1 yeast inhibitor project, primary screen (AID 463195).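 Note: wild-type TIM10 isogenic control strain grown at permissive 25 °C; 0% = DMSO yeast wells and 100% = minimal medium wells without yeast.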 Conditions: S. cerevisiae TIM10 strain growth, BacTiter-Glo luminescence, 24 h; at 10 µM; hits give high values. (The purpose of a counterscreen is to sort out artefacts and off-target activity.)
For orientation: inhibition means the drop in the measured response relative to a control, in per cent. As for `COc1ccc(-c2cn[nH]c2-c2ccc(OC)cc2)cc1`, the inhibition is 35% (inactive).
With `Cc1ccc(Nc2nc(Cl)c(C=O)s2)cc1` the figure was 41.1% (active).
Regarding `COc1ccc(S(=O)(=O)N2CCN(C(C)C(=O)Nc3ccc(C(C)C)cc3)CC2)cc1` (configuration not stated), the inhibition was 44.9% (active).
With `CCOC(=O)N/N=C/c1cn(Cc2ccccc2Cl)c2ccccc12`, the inhibition was 22% (inactive).
In the case of `Cc1c(NC(=O)Nc2ccccc2Cl)sc(=S)n1C` it was 2.45% (inactive); in that of `COc1ccc(-c2oc3ncnc(NCCCO)c3c2-c2ccc(OC)cc2)cc1`, 17.8% (inactive).
With `COc1ccc(-c2cc(C)nc3nc(N)nn23)cc1` the figure was 9.96% (inactive); with `COc1cccc(OCC(O)CNC(=O)c2oc3c(C)c(C)ccc3c2C)c1` (configuration not stated), -2.72% (inactive).
On to `CCn1c(SCC(=O)NC2CC2)nnc1-c1ccncc1`, for which the inhibition is -12.4% (inactive).
As to `CCC12CN3CC(CC)(CN(C1)C31C(=O)N(C)c3ccc(C)cc31)C2=O` (configuration not stated), the inhibition is -4.81% (inactive).
For the molecule `Cc1noc(C)c1S(=O)(=O)Nc1cc(C(F)(F)F)ccc1N1CCOCC1`, the inhibition was 14.8% (inactive).
With `COc1ccc(-c2cn3ccc(C)cc3n2)cc1` the figure was 30.2% (inactive).
`Fc1ccccc1/C=C1\CCCC2=C1Nc1ncnn1C2c1ccccc1F` (configuration not stated): the inhibition was 48.1% (active).
Regarding `C/C(N)=C(/C#N)C(=O)COC(=O)c1cc(-c2ccc(C)cc2)nc2ccccc12`, the inhibition is 23.8% (inactive).
With `O=S(=O)(NC(=S)Nc1ccccc1)c1ccc(F)cc1` the figure was -5.64% (inactive); with `N/C(=N\OC(=O)CC1CCCCC1)c1ccccc1`, 38% (inactive).
In the case of `CC(=O)Cc1nsc(NC(=O)c2ccc(Cl)cc2Cl)n1` it was 45.2% (active); in that of `CC(C)(C)n1ncc2c(=O)n(Cc3c(Cl)cccc3Br)cnc21`, 5.55% (inactive).
With `O=C(NC(=S)Nc1cccc2c(O)cccc12)c1cccc(Br)c1` the figure was 20.4% (inactive); with `NC(=S)Nc1c(Cl)cccc1Cl`, -2.06% (inactive).
In the case of `COc1ccc2c(c1OC)C(=O)N(c1ccc(O)cc1)C2`, the inhibition was -21.6% (inactive).
As to `NC(=O)c1ccsc1NC(=O)c1ccco1`, the inhibition was 8.27% (inactive).
Take `CC1CN(C(=S)Nc2ccc(S(N)(=O)=O)cc2)CC(C)O1` (configuration not stated): the inhibition was 2.19% (inactive).
With `COc1ccc(S(=O)(=O)N(C)C[C@H]2Oc3c(NC(=O)Nc4ccc5c(c4)OCO5)cccc3C(=O)N([C@H](C)CO)C[C@@H]2C)cc1` the figure was 1.19% (inactive).
For the molecule `COc1ccc(-c2nnc(SCC(=O)NC3CCCCC3)o2)cc1OC`, the inhibition is 3.73% (inactive).
With `CCOc1ccc(/C=N/NC(N)=S)cc1` the figure was -25.2% (inactive); with `CC1=NN(c2ccc(Cl)c(C(=O)O)c2)C(=O)/C1=C/c1ccc(-c2ccccc2[N+](=O)[O-])o1`, 12.6% (inactive).
In the case of `COCCNC(=O)COc1ccc(N(C)S(=O)(=O)c2ccc3ccccc3c2)cc1` it was 20.2% (inactive).
With `CCCc1nc2c(c(=O)c3ccccc3n2C)c(=O)n1C1CCCCCC1` the figure was 49.4% (active).
With `CC1(C)NC(=O)N(CCCCSc2ccc(Cl)cc2)C1=O`, the inhibition was -13.6% (inactive).
`Cc1cc(C)n(-c2nc(SCC(=O)N3CCCC3)c3c4c(sc3n2)CCCC4)n1`: the inhibition was 47.4% (active).
With `O=C(N/N=C/c1cccc(OCc2ccccc2)c1)c1ccc(Br)o1`, the inhibition was 26.3% (inactive).
As to `CC1(C)C(C=C(Cl)Cl)C1C(=O)N(Cc1ccc(Cl)cc1)C1CCS(=O)(=O)C1` (configuration not stated), the inhibition was 17.4% (inactive).
With `CSC(=S)N/N=C/c1c[nH]c2ccccc12` the figure was 43.5% (active); with `O=c1oc2ccccc2c(NC2CCCCC2)c1NS(=O)(=O)c1ccc(Cl)cc1`, 21.4% (inactive); with `O=[N+]([O-])c1cc([N+](=O)[O-])c(Oc2cc(F)cc(F)c2F)cc1NN1CCCCC1`, -1.5% (inactive).
In the case of `O=c1c2c(-c3ccccc3)ccnc2[nH]n1-c1ccccc1` it was -17.3% (inactive).
Turning to `Cc1noc(C)c1S(=O)(=O)Nc1ccc(C(=O)N2CCN(c3ccc(F)cc3)CC2)cc1`, the inhibition is 3.71% (inactive).
With `CC(OC(=O)c1cc2ccccc2o1)C(=O)Nc1ccc(N2CCOCC2)cc1` (configuration not stated) the figure was 3.94% (inactive); with `Cc1cc(Cl)ccc1OCc1nc(-c2ccncc2)no1`, -5.93% (inactive); with `CCc1cc(C(=O)c2ccc(OC)cc2)c(NC(=O)CN2CCN(C)CC2)s1`, 14.6% (inactive).
With `CC(=O)Oc1ccc(N(C(C)=O)S(=O)(=O)c2ccc3ccccc3c2)cc1Br` the figure was 48.2% (active).
With `Cc1cccc(NC(=O)CCn2c(=O)oc3ccccc32)c1` the figure was -10% (inactive); with `O=C(CNS(=O)(=O)c1ccc(Br)s1)N1CCN(C(=O)c2ccco2)CC1`, -4.25% (inactive).
For the molecule `O=C(NCc1ccco1)c1cc2sccc2n1Cc1ccc(F)cc1`, the inhibition is 46.4% (active).
In the case of `COc1ccc(/C=C(\C#N)C(=O)OCC(=O)N(C)C2CCS(=O)(=O)C2)cc1` (configuration not stated), the inhibition is 4.8% (inactive).
In the case of `CCOC(=O)/C(C#N)=C\c1c(C)cc(C)c(COC(C)=O)c1C`, the inhibition is 19% (inactive).
As for `Cc1onc(C(=O)NCc2ccc(F)cc2)c1[N+](=O)[O-]`, the inhibition was -0.126% (inactive).
In the case of `Cc1cc(C)nc(SCC(=O)N(C)C)n1` it was -9.49% (inactive); in that of `O=C(Nc1ccnc(-c2ccncc2)n1)c1cccs1`, 5.09% (inactive).
For the molecule `COC(C/C=C/C(=O)[C@@H](C)OCc1ccccc1)OC`, the inhibition was 50.1% (active).
With `O=C(c1ccccn1)c1ncc(C(F)(F)F)cc1Cl` the figure was -12.3% (inactive); with `S=c1[nH]nc2c3c4c(sc3ncn12)CCCC4`, 29.6% (inactive).
As for `COc1ccc(C/C(N)=N/OC(=O)c2ccco2)cc1OC`, the inhibition was -7.79% (inactive).
In the case of `O=C(Nc1cccc(S(=O)(=O)N2CCCCC2)c1)c1cncc(Br)c1` it was 8.29% (inactive); in that of `O=C(/C=C/c1cccs1)c1cc(Cl)ccc1OC(=O)N1CCOCC1`, 52.9% (active).
With `Cc1nc(-c2ccc(Cl)cc2)sc1C(=O)CBr` the figure was 51.9% (active).
In the case of `COc1ccccc1C(=O)N/C(=C/c1ccco1)C(=O)Nc1ccc(C(=O)O)cc1` it was -3.06% (inactive); in that of `CCN(CC)C(=O)COc1coc(CN2CCN(Cc3ccccc3)CC2)cc1=O`, 16.8% (inactive); in that of `O=C(O)c1cccc2c1C(=O)N(C1CCCCC1)C2`, 17.6% (inactive).
As for `NS(=O)(=O)c1ccc(NC(=S)NC(=O)c2cccc(Br)c2)cc1`, the inhibition is 19.3% (inactive).
In the case of `O=C(Nc1cccc(F)c1)[C@@H]1CCCN1` it was -11.2% (inactive); in that of `C[C@@H]1C(c2ccc(F)cc2)=NN(c2ccc(Br)cc2)[C@H]1C(=O)N1CCOC1=O`, 44.2% (active).
Turning to `COc1ccc(-c2n[nH]c(C)c2-c2ccccc2OC)c(O)c1`, the inhibition is 25.2% (inactive).
On to `CN(Cc1nc(-c2cnccn2)no1)Cc1n[nH]c2c1CCCCC2`, for which the inhibition was 4.12% (inactive).
In the case of `Nc1cccc(-c2cc(-c3ccccc3)nc(-c3cccc(N)c3)n2)c1` it was 44.2% (active).
In the case of `CC(=O)N/C(=C\c1ccc(F)cc1)C(=O)NC(Cc1ccccc1)C(=O)O` (configuration not stated) it was -0.026% (inactive).
In the case of `O=[N+]([O-])c1ccccc1/C=N/n1c(COc2ccccc2)n[nH]c1=S` it was 17.8% (inactive); in that of `O=C(Cn1nnc2ccccc2c1=O)NCc1ccc(Cl)cc1`, -13.1% (inactive); in that of `CCc1c(C)nc(N)n2c(SCC(=O)NC3CCCCC3)nnc12`, -10.7% (inactive).
For `O=[N+]([O-])c1cc(C(F)(F)F)ccc1NCCc1ccncc1`, the inhibition was 6.18% (inactive).
Take `Cc1cc(Cl)nc(NC(=O)Nc2cccc(Cl)c2)n1`: the inhibition is 3.22% (inactive).
Regarding `Cc1nn(Cc2ccccc2)c(C)c1C(=O)N1CCN(CC(=O)Nc2ccccc2Cl)CC1`, the inhibition is 16.3% (inactive).
With `Cc1ccc(C(=O)/C=C/c2c(C)nn(-c3ccccc3)c2Cl)cc1` the figure was 29.3% (inactive); with `CCOC(=O)CNC(=O)CSc1nc2cccnc2n1CC`, 7.72% (inactive).
In the case of `CC(C)CCNC(=O)C1CCC(CNc2c(N3CCC(C)CC3)c(=O)c2=O)CC1` (configuration not stated) it was 2.16% (inactive); in that of `O=C(COC(=O)c1ccc([N+](=O)[O-])o1)NC12CC3CC(CC(C3)C1)C2`, 44.7% (active); in that of `Cc1nc(-c2ccccc2)sc1C(=O)/C=C/N(C)C`, 7.98% (inactive).
As for `CC1CN(C(=O)c2ccc([N+](=O)[O-])s2)CC(C)O1` (configuration not stated), the inhibition was 6.54% (inactive).
For `CCN1CCN(c2ccc(NC(=O)c3cnccn3)cc2)CC1`, the inhibition is -4.6% (inactive).
With `Cc1ccc(NC(=O)Nc2nnc(-c3ccncc3)s2)cc1` the figure was 5.77% (inactive); with `CCC(C)(C)n1nnnc1CN1CCN(c2nc3ccc(C)cc3cc2C#N)CC1`, 41.5% (active).
In the case of `O=C(Nc1cccc(-c2nc3ncccc3o2)c1)c1ccco1`, the inhibition is 12.8% (inactive).
In the case of `CCCc1[nH]nc2c1C(c1ccc(OC(=O)c3ccco3)cc1)C(C#N)=C(N)O2` (configuration not stated) it was 3.44% (inactive).
With `Cc1ccc(Nc2nc(-c3ccc(O)cc3O)cs2)nc1` the figure was 11.7% (inactive); with `Clc1nc(NC2CCCC2)nc(N2CCOCC2)n1`, 11.4% (inactive); with `Cc1ccc2nc(N(CCN(C)C)C(=O)C3=COCCO3)sc2c1`, 53.1% (active).
For `COC(=O)CN1C(=O)C(C)(C)Oc2ccc(C(=O)Nc3cccc(OC)c3)cc21`, the inhibition is -1.11% (inactive).
For `Cc1cccc(C)c1NC(=O)CSc1nnc(-c2ccccc2)n1Cc1ccc2c(c1)OCO2`, the inhibition was -0.243% (inactive).
Consider `Cc1ccccc1N(C(=O)Cc1cccs1)C(C(=O)NC1CCCCC1)c1cn(C)nc1C` (configuration not stated), for which the inhibition is 18.5% (inactive).
As to `CC(c1ccccc1)n1c(NCCCn2ccnc2)nc2c1c(=O)[nH]c(=O)n2C` (configuration not stated), the inhibition is 1.78% (inactive).
`O=C1[C@@H](c2ccccc2)[C@@H](c2ccccc2)N1c1cccnc1`: the inhibition was 63.5% (active).
In the case of `Cc1ccc(-c2ccc(/C=C(\C#N)C(N)=S)o2)c([N+](=O)[O-])c1`, the inhibition was 51.5% (active).
With `COc1ccccc1N1N=C(c2cccs2)CC1c1ccccc1` (configuration not stated) the figure was 23% (inactive); with `Cc1cc(C)nc(S/C=C/C(=O)c2ccccc2)n1`, 49% (active); with `CCCCN(C(=O)/C=C/c1ccco1)c1c(N)n(CC(C)C)c(=O)[nH]c1=O`, -1.39% (inactive).
In the case of `Cc1ccc(C(=O)N2CC(=O)Nc3ccc(F)cc3C2c2ccc(F)cc2)cc1` (configuration not stated) it was 20.6% (inactive).
